Screening data as filed in PubChem.
Sampled rows, rich in hits. Any-hit rate of the full collection: about 0.53%.
BioA inh – inhibitors of Mycobacterium tuberculosis BioA enzyme; purified M. tuberculosis BioA enzyme, plate reader; AID 602481; 0.096% of 360,000 active; inhibition, % at 9.99 µM; in the data active = inhibition above about 40%
PrP UTR inh – suppresses PrP 5' UTR mRNA reporter expression; cell-based PrP 5' UTR mRNA reporter, plate reader; inhibition, % (no concentration beside the values); 0.35% of 340,000 active; AID 488862; in the data active = inhibition above about 52%; also: 0 = median of the neutral control wells
Y pestis TopoI – inhibitors of Yersinia pestis topoisomerase I; activity, % at 10 µM; AID 504884; Y. pestis Topo-I cleavage product accumulation, plate reader; 0.064% of 360,000 active; in the data active = activity above about 50%, passing the limit was not always enough
TcdB GH inh – inhibitors of Clostridioides difficile toxin B glycohydrolase | TcdB glycohydrolase enzymatic assay, plate reader | inhibition, % at 9.99 µM | 0.24% of 350,000 active | AID 652162; in the data active = inhibition above about 10%
PrP UTR cherry – prion 5' UTR mRNA inhibition, cherry-pick retest. shares compounds with PrP UTR inh. cell-based prion protein 5' UTR reporter, plate reader. inhibition, % at 2.5 µM. 48% of 1,100 active; in the data active = inhibition above about 54%
The depositor's hits bear a star; ? = inconclusive; · = no result given; ! = repeats disagree.

SMILES	BioA inh	PrP UTR inh	Y pestis TopoI	TcdB GH inh	PrP UTR cherry
CCOC(=O)c1cccc(NC(=O)CCNS(=O)(=O)c2cccc3nonc23)c1	1	-13	1	16*	·
O=C(C[C@@H]1CC[C@@H](NC(=O)CN2CCOCC2)[C@H](CO)O1)NCc1cccc(F)c1	0	·	·	0	·
COc1ccc(OCC(=O)N/N=C(\C)CC(=O)Nc2ccc(OC)cc2[N+](=O)[O-])cc1	·	-15	-1	0	·
C[C@@H]1CCCCO[C@@H](CN(C)C(=O)c2ccncc2)[C@H](C)CN([C@H](C)CO)C(=O)c2cc(NC(=O)NC3CCCCC3)ccc2O1	-1	·	·	·	·
Oc1ccc(/C=N\Nc2cc(N3CCOCC3)nc(N3CCOCC3)n2)c(O)c1	0	-7	-10	-3	·
COc1cc(-c2noc(C)c2/C=C/c2cccc([N+](=O)[O-])c2)cc(OC)c1OC	5	58*	33	3	71*
COc1ccccc1N1CCN(C(=O)CSc2ncnc3scc(-c4ccccc4)c23)CC1	-2	-5	27	·	·
COc1cccc(C(=O)O/N=C(\N)c2ccccn2)c1OC	-1	52*	6	2	?
Cc1ccc(N2CCCCn3c2nc2c3c(=O)n(CC(=O)O)c(=O)n2C)cc1	·	58*	1	·	-5
Nc1ccc(Cn2ccc3c4c(N)nc(N)nc4ccc32)cc1	·	62*	-11	0	-11
COc1ccc(OC)c(Nc2c3c(nc4ccccc24)CCC3)c1	3	74*	3	1	87*
O=C1CCCCCN1C(=O)c1ccccc1	·	-19	1	-1	·
Cc1cc(C(=O)COC(=O)C2=COCCO2)c(C)n1-c1ccccc1	·	82*	18	2	86*
CO[C@@H]1CC[C@@H]2CCN(C)C(=O)[C@@H](C)CN(C)C(=O)c3cc(C#N)ccc3OC[C@@H]1O2	1	·	·	0	·
CC(C)NC(=O)N(C)C[C@H]1Oc2ncc(C#Cc3ccc(F)cc3)cc2C(=O)N([C@H](C)CO)C[C@@H]1C	-2	·	·	0	·
C[C@@H]1CN([C@H](C)CO)C(=O)Cc2cc(NC(=O)CCC(F)(F)F)ccc2O[C@H]1CN(C)Cc1ccncc1	2	·	·	2	·
CCOc1cc(/C=C\c2nc(O)c([N+](=O)[O-])c(=O)[nH]2)ccc1OC(C)C	-2	-9	-7	0	·
Cc1ccc(C(=O)NCCCn2ccnc2)o1	0	73*	9	·	-11
CCCCCCN1C[C@@H](n2cc(-c3ccc(F)cc3)nn2)[C@H](O)C[C@@H]1c1ccc(OC)cc1	-2	·	65*	1	·
O=C(Nc1ccccc1F)N[C@H]1C=C[C@@H](CC(=O)N2CCCCC2)O[C@@H]1CO	-1	·	·	0	·
Cc1nc2ncccn2c1-c1csc(Nc2ccccc2)n1	·	1	-6	-1	·
Cc1ccc(S(=O)(=O)N2CCN(C(=O)c3cc4c(s3)CCCC4)CC2)c(C)c1	-1	·	34	1	·
CC(=O)O[C@H]1C(=O)[C@@]2(C)[C@H]([C@H](OC(=O)c3ccccc3)[C@]3(O)C[C@H](OC(=O)[C@H](O)C(NC(=O)c4ccccc4)c4ccccc4)C(C)=C1C3(C)C)[C@]1(OC(C)=O)CO[C@@H]1C[C@@H]2O (some centres not stated)	0	70*	6	0	88*
COCC(=O)N1CC[C@H]2[C@H](CO)Nc3ccc(C#Cc4ccccc4)cc3[C@H]21	·	·	·	-1	·
O=C1CC(SC(=NCc2ccc3c(c2)OCO3)Nc2ccccc2)C(=O)N1 (configuration not stated)	-3	73*	16	·	-15
SMILES	BioA inh	PrP UTR inh	Y pestis TopoI	TcdB GH inh	PrP UTR cherry
COc1ccc(Cc2nnc(SCc3nc4ccccc4c(=O)[nH]3)o2)cc1	-2	-44	-3	0	·
C[C@@H]1O[C@@H](O[C@H]2C[C@@H](O)[C@]3(CO)[C@H]4[C@H](O)C[C@]5(C)[C@@H](C6=CC(=O)OC6)CC[C@]5(O)[C@@H]4CC[C@]3(O)C2)[C@H](O)[C@H](O)[C@H]1O	0	92*	2	·	90*
Cc1cc(C)nc(NC(N)=NCCc2ccccc2)n1	2	-14	16	10*	·
CCN(CC)c1ccc(/C=N/N=C(N)N)c(O)c1	·	62*	-18	-11	90*
Cc1nc2[nH]c(=S)[nH]c(=O)c2nc1C	-1	-11	-6	2	·
CN(C(=O)CSc1nc(-c2ccccc2)cs1)C1CCS(=O)(=O)C1 (configuration not stated)	-1	85*	-3	1	-30
CCC1(c2ccc(Cl)cc2)NC(=S)N(c2ccccc2)N1 (configuration not stated)	0	-16	-12	2	·
C[C@H]1CCCCO[C@H](CN(C)Cc2ccncc2)[C@@H](C)CN([C@@H](C)CO)C(=O)c2cc(NC(=O)Nc3cccc4ccccc34)ccc2O1	18	·	·	-1	·
COC(=O)CNC(=O)C12CC3CC(C1)CC(c1ccc(C)cc1)(C3)C2	8	78*	1	2	-26
N/C(=N\OC(=O)c1ccc(=O)n(Cc2ccccc2)c1)c1ccccn1	3	-15	-14	3	·
Cc1nc2ncccn2c1-c1csc(Nc2ccc(N(C)C)cc2)n1	·	60*	-5	-8	90*
CC(C)(C)OC(=O)C[C@@H]1C/C=C\C[C@H](CC(=O)N(CCO)Cc2ccccc2)C(=O)N[C@H](C(C)(C)C)COC1=O	4	60*	23	0	0
COc1ccc(CN(C)CC(=O)Nc2ccccc2C(F)(F)F)c(OC)c1	-1	-36	6	·	·
Cc1c(Cc2ccccc2)sc(/N=C/c2ccc3ccccc3c2)c1C(N)=O	·	60*	-9	·	95*
COc1ccc(C(=O)CNc2ccccc2Br)cc1	-2	-47	1	0	·
COc1ccc(OC)c(NS(=O)(=O)c2ccc(N3CCCC3=O)cc2)c1	0	60*	-3	·	90*
COc1cccc(/C=N/Nc2ccc([N+](=O)[O-])cn2)c1O	3	58*	-12	1	48
O=[N+]([O-])c1cccc2nc3ccccc3c(NCCCn3ccnc3[N+](=O)[O-])c12	·	87*	-9	-1	95*
CCOc1ccc(N=CC2=C(O)CC(C)(C)CC2=O)cc1	-3	-56	-3	·	·
O=C(O)c1cccc(COc2ccccc2Cl)c1	0	69*	0	1	83*
CCC(=O)N[C@H]1CC[C@@H](CC(=O)OC)O[C@@H]1CO	-1	·	·	-1	·
CCCNC(=O)Cn1nc(C(F)(F)F)cc1C	-1	58*	2	2	-12
Cc1ccc(S(=O)(=O)n2c(N)nc3ccccc32)cc1	-1	13	6	1	·
C/C(=N\NC(=O)c1ccccc1NC(=O)c1ccc(Cl)cc1)c1ccncc1	·	76*	-8	1	70*
CCCN(CCC)C(=O)c1ccc2c(=O)n(Cc3ccco3)c(=S)[nH]c2c1	·	83*	8	1	17
COc1ccc(NC(=O)Cn2c(=O)n(CC3CCCO3)c(=O)c3cc(OC)c(OC)cc32)cc1OC (configuration not stated)	4	58*	-6	1	-3
CC(=O)C[C@H](O)CC(=O)[C@H]1OC(=O)CCCCCc2ccccc21	1	-26	9	2	·
